Results published in ChEMBL document CHEMBL3988442, “University of Dundee, Small-Polar-MMV Screening Library” (2021).
For part of these data: Measured potencies and affinities stand elsewhere.

Key:
Design in all cases: scale not given: direction of the effect not stated beside the values
[1] = target: Protein translocase subunit SecA (Escherichia coli (strain K12)) (UniProt P10408); test: Assay to Identify E. coli SecA ATPase Inhibitors; format: functional; settings: 30 µM
[2] = target: T1, Ubiquitin-activating enzyme e1, putative (Leishmania donovani (strain BPK282A1)) (UniProt E9BSI1); test: Leishmania donovani Ubiquitin Activating Enzyme (LdE1); format: functional; settings: 30 µM
T1 sequence (whole entry): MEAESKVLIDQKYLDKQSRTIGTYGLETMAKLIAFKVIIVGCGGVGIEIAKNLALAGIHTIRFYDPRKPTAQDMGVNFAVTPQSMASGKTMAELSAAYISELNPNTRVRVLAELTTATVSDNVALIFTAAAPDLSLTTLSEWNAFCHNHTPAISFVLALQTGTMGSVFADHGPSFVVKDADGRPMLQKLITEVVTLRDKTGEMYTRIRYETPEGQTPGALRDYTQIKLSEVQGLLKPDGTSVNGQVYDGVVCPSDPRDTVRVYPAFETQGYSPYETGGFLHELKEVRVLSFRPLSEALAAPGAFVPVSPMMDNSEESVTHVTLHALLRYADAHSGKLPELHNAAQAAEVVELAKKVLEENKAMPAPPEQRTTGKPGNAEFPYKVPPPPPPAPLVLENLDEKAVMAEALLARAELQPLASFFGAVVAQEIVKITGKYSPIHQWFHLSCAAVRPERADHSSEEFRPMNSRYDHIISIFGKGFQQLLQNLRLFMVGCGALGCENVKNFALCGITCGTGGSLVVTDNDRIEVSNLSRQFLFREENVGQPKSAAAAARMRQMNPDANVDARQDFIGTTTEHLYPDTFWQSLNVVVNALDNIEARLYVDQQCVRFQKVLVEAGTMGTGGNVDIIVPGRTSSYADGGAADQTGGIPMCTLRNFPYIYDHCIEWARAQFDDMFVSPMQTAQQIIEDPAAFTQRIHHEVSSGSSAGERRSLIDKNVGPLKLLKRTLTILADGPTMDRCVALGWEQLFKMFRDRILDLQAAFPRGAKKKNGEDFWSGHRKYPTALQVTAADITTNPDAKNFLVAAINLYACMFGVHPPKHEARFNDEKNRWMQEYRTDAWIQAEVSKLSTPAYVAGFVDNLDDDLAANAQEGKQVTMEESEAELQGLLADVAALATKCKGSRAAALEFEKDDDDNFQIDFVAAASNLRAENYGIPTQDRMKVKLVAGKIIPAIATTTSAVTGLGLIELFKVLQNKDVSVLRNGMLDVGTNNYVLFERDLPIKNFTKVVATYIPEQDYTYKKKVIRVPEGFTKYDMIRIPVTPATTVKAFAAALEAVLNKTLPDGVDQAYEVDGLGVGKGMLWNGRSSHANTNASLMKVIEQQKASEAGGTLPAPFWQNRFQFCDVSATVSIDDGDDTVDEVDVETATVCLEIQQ

[3] = target: Sialic acid-binding Ig-like lectin 9 (Homo sapiens) (UniProt Q9Y336); test: Hs-Siglec9 ALPHAscreen SOP 20170721; settings: 10 µM
Trypanosoma cruzi = test: Trypanosoma cruzi phosphomannomutase and mannose-1-phosphate guanylyltransferase assay; format: functional; settings: 10 µM
[4] = target: T2, Arginase-2, mitochondrial (Homo sapiens) (UniProt P78540); test: in vitro enzyme assay to detect the production of urea directly proportional to the activity of Arginase II; format: functional; settings: 33.3 µM; further: in the data most compounds retested in dose-response had high values
T2 sequence (whole entry): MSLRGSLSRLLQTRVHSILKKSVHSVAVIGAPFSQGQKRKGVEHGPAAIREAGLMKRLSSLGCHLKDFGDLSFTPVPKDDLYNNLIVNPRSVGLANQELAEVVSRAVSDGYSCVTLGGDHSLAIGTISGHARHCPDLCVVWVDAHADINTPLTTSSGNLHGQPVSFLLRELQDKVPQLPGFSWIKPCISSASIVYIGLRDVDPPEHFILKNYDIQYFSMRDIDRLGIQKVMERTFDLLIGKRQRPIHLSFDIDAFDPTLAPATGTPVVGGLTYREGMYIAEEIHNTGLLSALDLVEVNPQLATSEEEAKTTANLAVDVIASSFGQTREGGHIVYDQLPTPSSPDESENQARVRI

[5] = target: T3, Proteasome subunit beta (Trypanosoma cruzi) (UniProt O96673); test: Trypanosoma cruzi proteasome chymotrypsin-like activity (TcProtChymo) assay.; further: in the data most compounds retested in dose-response had high values; format: functional; settings: 9.37 µM
T3 sequence (whole entry): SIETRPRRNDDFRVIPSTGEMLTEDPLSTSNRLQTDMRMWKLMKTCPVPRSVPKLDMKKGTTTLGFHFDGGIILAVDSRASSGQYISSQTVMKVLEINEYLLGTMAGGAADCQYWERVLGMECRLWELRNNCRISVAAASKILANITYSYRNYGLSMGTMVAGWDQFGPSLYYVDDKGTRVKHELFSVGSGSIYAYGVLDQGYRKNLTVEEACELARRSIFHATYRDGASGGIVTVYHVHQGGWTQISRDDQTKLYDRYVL

Homo sapiens = organism: Homo sapiens; test: To identify inhibition of the IFN signalling (Jak-Stat) pathway via expression of an eGFP reporter gene under the control of an IFN-stimulated response element (ISRE) containing MxA promoter.; format: functional; settings: 30 µM
[6] = target: T4, Tyrosyl-tRNA synthetase, putative (Trypanosoma cruzi (strain CL Brener)) (UniProt Q4DSP6); test: Trypanosoma cruzi tyrosyl tRNA synthetase (TcYRS) _High Tyrosine SOP; format: functional; settings: 30 µM; further: in the data most compounds retested in dose-response had high values
T4 sequence (whole entry): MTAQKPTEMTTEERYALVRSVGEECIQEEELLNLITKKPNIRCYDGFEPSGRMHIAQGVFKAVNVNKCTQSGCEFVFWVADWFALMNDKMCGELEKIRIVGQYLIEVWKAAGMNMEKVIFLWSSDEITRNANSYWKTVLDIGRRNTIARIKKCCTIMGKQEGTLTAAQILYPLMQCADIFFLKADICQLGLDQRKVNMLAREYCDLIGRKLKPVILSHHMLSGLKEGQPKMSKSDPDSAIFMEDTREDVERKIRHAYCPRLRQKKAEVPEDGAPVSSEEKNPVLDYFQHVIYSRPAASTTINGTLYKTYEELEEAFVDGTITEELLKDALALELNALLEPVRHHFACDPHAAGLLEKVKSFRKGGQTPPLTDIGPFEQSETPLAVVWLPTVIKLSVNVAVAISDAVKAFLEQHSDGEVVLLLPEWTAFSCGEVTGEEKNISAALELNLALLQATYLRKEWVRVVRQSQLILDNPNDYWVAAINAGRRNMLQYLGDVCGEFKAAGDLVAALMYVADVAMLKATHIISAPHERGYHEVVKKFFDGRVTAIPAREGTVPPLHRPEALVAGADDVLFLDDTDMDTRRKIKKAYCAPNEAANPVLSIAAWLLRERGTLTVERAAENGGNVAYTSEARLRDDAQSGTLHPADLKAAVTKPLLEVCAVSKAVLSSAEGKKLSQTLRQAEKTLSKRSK

[7] = target: T4, Tyrosyl-tRNA synthetase, putative (Trypanosoma cruzi (strain CL Brener)); test: Trypanosoma cruzi tyrosyl tRNA synthetase (TcYRS) SOP; format: functional; settings: 30 µM
[8] = target: Chromo domain-containing protein 1 (Saccharomyces cerevisiae (strain ATCC 204508 / S288c) (Baker's yeast)) (UniProt P32657); test: ScCHD-1 Enzyme Inhibition Assay; format: functional; settings: 30 µM; further: in the data most compounds retested in dose-response had high values
Chromo domain-containing protein 1 (Saccharomyces cerevisiae (strain ATCC 204508 / S288c) (Baker's yeast)), sequence (P32657 whole entry, the tested form may be a part): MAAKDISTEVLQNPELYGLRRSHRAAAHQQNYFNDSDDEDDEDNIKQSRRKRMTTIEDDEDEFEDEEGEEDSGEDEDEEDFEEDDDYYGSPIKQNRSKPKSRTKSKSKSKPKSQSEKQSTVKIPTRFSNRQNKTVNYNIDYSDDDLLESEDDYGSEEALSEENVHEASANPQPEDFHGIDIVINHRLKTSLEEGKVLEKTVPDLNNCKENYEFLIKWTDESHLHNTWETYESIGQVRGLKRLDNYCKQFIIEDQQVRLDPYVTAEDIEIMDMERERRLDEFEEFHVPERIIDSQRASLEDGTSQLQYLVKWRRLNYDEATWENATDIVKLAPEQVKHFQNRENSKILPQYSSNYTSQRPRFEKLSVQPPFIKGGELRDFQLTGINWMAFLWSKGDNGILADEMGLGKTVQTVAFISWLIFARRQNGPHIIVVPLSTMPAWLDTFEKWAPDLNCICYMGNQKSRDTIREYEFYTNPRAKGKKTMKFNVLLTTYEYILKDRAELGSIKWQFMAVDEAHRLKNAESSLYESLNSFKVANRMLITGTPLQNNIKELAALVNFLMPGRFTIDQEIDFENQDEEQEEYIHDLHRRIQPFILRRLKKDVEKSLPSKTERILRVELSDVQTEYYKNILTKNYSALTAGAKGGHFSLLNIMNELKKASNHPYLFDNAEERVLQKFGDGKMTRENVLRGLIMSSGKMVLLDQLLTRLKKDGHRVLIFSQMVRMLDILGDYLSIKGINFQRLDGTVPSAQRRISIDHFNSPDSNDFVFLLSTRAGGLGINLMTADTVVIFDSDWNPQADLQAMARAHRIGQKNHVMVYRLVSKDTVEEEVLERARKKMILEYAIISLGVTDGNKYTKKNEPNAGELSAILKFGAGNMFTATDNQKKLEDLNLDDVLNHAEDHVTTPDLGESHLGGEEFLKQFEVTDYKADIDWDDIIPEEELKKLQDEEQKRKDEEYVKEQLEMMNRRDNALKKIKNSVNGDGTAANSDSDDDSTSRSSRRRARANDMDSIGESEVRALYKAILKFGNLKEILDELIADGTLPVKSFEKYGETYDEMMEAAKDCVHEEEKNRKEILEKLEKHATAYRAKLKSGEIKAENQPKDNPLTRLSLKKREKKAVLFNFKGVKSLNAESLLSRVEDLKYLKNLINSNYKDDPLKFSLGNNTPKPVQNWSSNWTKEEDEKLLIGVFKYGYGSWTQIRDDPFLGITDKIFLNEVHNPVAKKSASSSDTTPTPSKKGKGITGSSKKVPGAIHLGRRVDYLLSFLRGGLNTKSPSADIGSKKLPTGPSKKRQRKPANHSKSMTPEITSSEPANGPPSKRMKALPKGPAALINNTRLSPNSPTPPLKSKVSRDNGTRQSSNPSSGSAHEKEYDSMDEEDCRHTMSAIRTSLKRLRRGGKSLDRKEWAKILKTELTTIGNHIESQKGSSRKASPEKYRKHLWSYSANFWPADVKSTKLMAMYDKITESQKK

Sialic acid-binding Ig-like lectin 9 (Homo sapiens), sequence (Q9Y336 whole entry): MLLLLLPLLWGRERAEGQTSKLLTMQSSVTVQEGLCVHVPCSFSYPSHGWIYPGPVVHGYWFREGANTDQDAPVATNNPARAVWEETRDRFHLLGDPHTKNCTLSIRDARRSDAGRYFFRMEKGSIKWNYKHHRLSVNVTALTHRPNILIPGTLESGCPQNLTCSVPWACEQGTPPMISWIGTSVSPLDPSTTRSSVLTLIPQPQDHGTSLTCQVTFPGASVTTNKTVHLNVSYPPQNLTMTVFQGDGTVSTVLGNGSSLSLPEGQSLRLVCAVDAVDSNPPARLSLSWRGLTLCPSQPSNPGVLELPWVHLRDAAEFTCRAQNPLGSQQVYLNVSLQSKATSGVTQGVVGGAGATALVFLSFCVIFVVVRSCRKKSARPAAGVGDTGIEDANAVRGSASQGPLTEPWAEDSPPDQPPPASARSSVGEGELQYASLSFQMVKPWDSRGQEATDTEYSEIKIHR
Protein translocase subunit SecA (Escherichia coli (strain K12)), sequence (P10408 whole entry): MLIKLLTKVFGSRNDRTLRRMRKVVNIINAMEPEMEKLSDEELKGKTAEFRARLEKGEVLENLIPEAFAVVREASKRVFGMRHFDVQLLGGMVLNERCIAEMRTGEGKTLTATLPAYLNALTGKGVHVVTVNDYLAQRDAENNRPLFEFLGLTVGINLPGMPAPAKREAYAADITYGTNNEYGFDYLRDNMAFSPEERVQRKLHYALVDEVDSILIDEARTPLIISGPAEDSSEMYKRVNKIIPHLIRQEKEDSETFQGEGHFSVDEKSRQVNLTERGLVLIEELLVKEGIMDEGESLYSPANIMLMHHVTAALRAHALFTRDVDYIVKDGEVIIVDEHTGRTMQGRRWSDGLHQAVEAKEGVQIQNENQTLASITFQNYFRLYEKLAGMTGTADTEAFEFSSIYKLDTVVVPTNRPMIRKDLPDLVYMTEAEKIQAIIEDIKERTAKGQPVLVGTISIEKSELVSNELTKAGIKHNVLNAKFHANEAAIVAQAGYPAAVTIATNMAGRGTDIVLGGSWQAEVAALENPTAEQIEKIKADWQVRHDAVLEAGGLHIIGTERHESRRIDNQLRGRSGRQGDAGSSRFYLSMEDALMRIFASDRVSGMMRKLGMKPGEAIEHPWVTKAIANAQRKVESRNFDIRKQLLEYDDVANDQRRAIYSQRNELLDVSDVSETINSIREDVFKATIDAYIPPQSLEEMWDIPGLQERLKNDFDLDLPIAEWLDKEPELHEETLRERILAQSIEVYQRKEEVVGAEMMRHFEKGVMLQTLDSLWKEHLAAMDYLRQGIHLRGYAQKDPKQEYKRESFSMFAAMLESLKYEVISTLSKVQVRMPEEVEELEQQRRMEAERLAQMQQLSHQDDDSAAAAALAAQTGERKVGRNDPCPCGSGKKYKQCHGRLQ

SMILES | Percent Effect [1] | Percent Effect [2] | Percent Effect [3] | Percent Effect (Trypanosoma cruzi) | Percent Effect [4] | Percent Effect [5] | Percent Effect (Homo sapiens) | Percent Effect [6] | Percent Effect [7] | Percent Effect [8]
CNC(=O)CN1CCCC12CCN(C(=O)c1ccc(F)cc1)CC2 | -1.29% | 1.3% | -0.371% | -6.75% | 3.2% | 8.33% | 22.8% | -0.966% | -5% | -4.71%
CCc1nc(CN(C)C2CCN(CCNS(=O)(=O)CC)C2)no1 (stereo not given) | 1.97% | 5.33% | -3.88% | -6.83% | -2.22% | 18.1% | 14.6% | -1.58% | -2.56% | -8.45%
COCCc1ncc(CN2CCC(Oc3ccccc3C)CC2)cn1 | -2.3% | 17.3% | 7.21% | 1.58% | -0.443% | 12.6% | 7.38% | 6.35% | 20% | -22.7%
Cc1ccc(NC(=O)C2CSCN2C(=O)c2cnn(C)c2)c(C)c1 (stereo not given) | -6.12% | 5.13% | 11% | 3.29% | -0.41% | -1.28% | 0.716% | 4.31% | 18.1% | -1.32%
Cc1ncncc1C(=O)Nc1cnn(CC(=O)NC2CCCC2)c1 | -3.38% | 20% | 2.3% | 2.96% | -0.443% | 10.8% | 8.96% | 1.06% | 12.5% | -20.3%
Cc1nn(C)c(N(C)C)c1CNC(C)c1cccc(OC(C)C)c1 (stereo not given) | 2.06% | 5.2% | 13.8% | -0.746% | -7.58% | 4.91% | 15.4% | 3.92% | 18.8% | -11.9%
Cc1nn(C)c(N(C)C)c1CNC(C)COc1cccc(F)c1 (stereo not given) | -4.28% | -5.2% | -1.85% | -6.16% | -2.66% | 5.26% | 9.12% | -3.92% | -4.71% | -2.29%
O=C(c1cnco1)N1CCCC(Cc2nccs2)C1 (stereo not given) | -3.28% | 14.7% | 5.58% | 0.395% | 4.87% | 19.1% | -17.7% | 7.41% | 15% | -20.4%
CS(=O)(=O)N1CCC(c2nnc3ccc(C(=O)N4CCCC4)cn23)C1 (stereo not given) | -4.16% | -42.9% | -5.27% | -3.8% | -2.02% | 16.9% | 6.07% | 0.526% | 5.13% | -3.44%
CN1CCN(CC2CC2)C(=O)c2cnc(N3CCCC3)nc21 | -7.66% | 0% | 1.44% | -1% | -4.88% | 4.16% | 8.07% | -4.74% | -10.3% | -11.6%
COCc1c(C(=O)NC2CCCC2)nnn1-c1ccc(C)cc1 | 106% | 9.33% | -6.27% | -2.37% | 0.443% | 8.54% | 14.6% | -2.12% | 7.5% | -17.9%
CC(C)NC(=O)C1CN(C(=O)N2CCCC2)CC12CCOCC2 (stereo not given) | -1.18% | -3.9% | -4.49% | -1.27% | -4.45% | -6.62% | 5.24% | 2.63% | 2.56% | 2.05%
CCn1c(Cn2cncn2)nnc1C1CCN(Cc2ccc(C)o2)CC1 | -6.62% | 5.41% | 5.22% | 3.78% | 2.45% | 9.07% | 5.52% | 4.79% | 14.6% | -3.96%
COc1ccc(C(N)c2cccc(S(C)(=O)=O)c2)cc1 (stereo not given) | -6.1% | 18.7% | 7.33% | 2.41% | -6.65% | 4.83% | 9.08% | 4.74% | 15.4% | -12.4%
COC(=O)c1cccn1C1CCN(Cc2ccccc2)CC1 | 0.208% | 7.79% | 10% | 2.05% | -10.9% | 6.49% | 16.2% | 3.92% | 11.8% | -3.52%
COc1ccc(CNCc2ccnc(N3CCCCC3)c2)cc1OC | -2.73% | -2.56% | 3.59% | 4.22% | 2.87% | -1.62% | 25.8% | 3.35% | 1.21% | -2.92%
c1ccc(OC2CCCC2)c(CNC2CCc3ncnn3C2)c1 (stereo not given) | -3.8% | 10.3% | -13.9% | 5.35% | 2.87% | 20.7% | 3.46% | 6.22% | 18.1% | -3.21%
CC(CC#N)NC(=O)c1cc(Br)c2c(c1)OCCO2 (stereo not given) | -2.19% | -5.33% | -0.459% | -4.22% | 3.1% | -1.61% | 7.62% | 0.526% | 2.56% | -4.98%
CC(C)c1nc(C2CCCN2CC(=O)Nc2nncs2)no1 (stereo not given) | -6.03% | 16% | 8.36% | 0.402% | -1.33% | 5.17% | 7.39% | 5.79% | 15.4% | 23.5%
O=C1CO[C@@H]2CN(Cc3cccs3)C[C@H]2N1CC1CC1 | -6.35% | 19.5% | -2.08% | 2.04% | 1.62% | 13.9% | -6.77% | 13.2% | 17.9% | -0.629%
Cc1cc(OCC(=O)N2CCCC(c3noc(C)n3)C2)no1 (stereo not given) | 2.24% | 13.3% | -8.66% | -4.62% | 4.88% | 19.8% | 17.5% | -0.526% | 2.56% | -9.02%
COCCCN1CC2(CCCCN2C(=O)c2ccsc2)CC1=O (stereo not given) | 0.227% | 3.9% | 1.99% | 2.44% | 1.83% | 0.601% | 15.2% | 0% | 7.5% | 2.21%
c1ccc(Cn2ccnc2CN2CCCC2c2noc(C3CC3)n2)cc1 (stereo not given) | 2.82% | 5.33% | -7.23% | -5.22% | 1.77% | 19.1% | 15.7% | 7.89% | 10.3% | -12.1%
COc1cc(N2CCCC(c3nccn3Cc3cscn3)C2)nc(N)n1 (stereo not given) | -4.57% | 5.41% | 16.6% | 6.89% | -22.7% | 15.1% | 25.7% | 6.92% | 14.6% | -3.5%
